Measured values published in the supplement of paper PMC10849652.
About 7,900 targets were measured; listed, in parts, are those with a hit and a random draw of the rest. About 0.6% of all pairs of compound and target were hits.

Assays:
Assay in all cases: log2 fold change, soluble protein after heating vs DMSO (PISA); higher = thermal stabilisation; K562 cells, 10 uM, 30 min; active = over 0.2 and 3.5 SD of the protein, either way, in both replicates (recomputed)
[1] = compound: COC1=CC=C(C=C1)CN2C=CC3=C2C=C(C=C3)C(=O)NO
Summary of the method: (§1)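 For each measurement, 10 μM compound was applied for 30 min to K562 cells at 2×10^6 cells/mL. Aliquots were heated for 3 min across 48°C-58°C, pooled, and extracted in PBS with 0.5% NP-40 at 4°C; the supernatant after 21,000xg for 90 min was soluble protein. This was quantified by TMTpro 16plex LC-MS/MS with channel sums equalised, and thermal stability was reported relative to control samples from duplicates, on a log2 fold-change scale.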

filanesib = compound: CON(C)C(=O)N1N=C(c2cc(F)ccc2F)S[C@@]1(CCCN)c1ccccc1 [filanesib]
Summary of the method: as §1

zotarolimus = compound: CO[C@H]1C[C@@H]2CC[C@@H](C)[C@@](O)(O2)C(=O)C(=O)N2CCCC[C@H]2C(=O)O[C@H]([C@H](C)C[C@@H]2CC[C@H](n3cnnn3)[C@H](OC)C2)CC(=O)[C@H](C)/C=C(\C)[C@@H](O)[C@@H](OC)C(=O)[C@H](C)C[C@H](C)/C=C/C=C/C=C/1C [zotarolimus]
Summary of the method: as §1

idasanutlin = compound: COc1cc(C(=O)O)ccc1NC(=O)[C@@H]1N[C@@H](CC(C)(C)C)[C@](C#N)(c2ccc(Cl)cc2F)[C@H]1c1cccc(Cl)c1F [idasanutlin]
Summary of the method: as §1

alisertib = compound: COc1cc(Nc2ncc3c(n2)-c2ccc(Cl)cc2C(c2c(F)cccc2OC)=NC3)ccc1C(=O)O [alisertib]
Summary of the method: as §1

[2] = compound: COc1cc2nc(-c3cc(F)ccc3O)nc(N[C@@H]3CNC[C@H]3C(C)(C)O)c2cc1OC
Summary of the method: as §1

gefitinib = compound: COc1cc2ncnc(Nc3ccc(F)c(Cl)c3)c2cc1OCCCN1CCOCC1 [gefitinib]
Summary of the method: as §1

[3] = compound: COc1cccc2cc(-c3nc([C@H]4CC[C@H](C(=O)O)CC4)n4ncnc(N)c34)[nH]c12
Summary of the method: as §1

lapatinib = compound: CS(=O)(=O)CCNCc1ccc(-c2ccc3ncnc(Nc4ccc(OCc5cccc(F)c5)c(Cl)c4)c3c2)o1 [lapatinib]
Summary of the method: as §1

pictilisib = compound: CS(=O)(=O)N1CCN(Cc2cc3nc(-c4cccc5[nH]ncc45)nc(N4CCOCC4)c3s2)CC1 [pictilisib]
Summary of the method: as §1

Measured: log2 fold change

MAP1LC3B2 (UniProt A6NCE7)
inactive: [1] -0.026 | filanesib -0.062 | zotarolimus 0.011 | idasanutlin -0.022 | alisertib -0.004 | [2] -0.032 | gefitinib -0.003 | [3] -0.035 | lapatinib -0.011 | pictilisib -0.004

MCU (UniProt Q8NE86)
inactive: [1] -0.056 | filanesib -0.152 | zotarolimus 0.164 | idasanutlin -0.091 | alisertib -0.053 | [2] -0.053 | gefitinib -0.049 | [3] 0.054 | lapatinib -0.099 | pictilisib 0.09

MGST1 (UniProt P10620)
inactive: [1] 0.039 | filanesib -0.019 | zotarolimus 0.006 | idasanutlin -0.06 | alisertib 0.013 | [2] 0.152 | gefitinib -0.036 | [3] -0.043 | lapatinib -0.009 | pictilisib 0.112

LMNB2 (UniProt Q03252)
inactive: [1] -0.023 | filanesib 0.1 | zotarolimus -0.064 | idasanutlin 0.099 | alisertib 0.004 | [2] -0.005 | gefitinib -0.001 | [3] 0.069 | lapatinib 0.059 | pictilisib 0.03

MIEF1 (UniProt L0R8F8)
inactive: [1] 0.104 | filanesib -0.072 | zotarolimus 0.023 | idasanutlin -0.063 | alisertib -0.084 | [2] -0.148 | gefitinib -0.005 | [3] 0 | lapatinib 0.135 | pictilisib 0.033

L2HGDH (UniProt Q9H9P8)
Chain of UniProt Q9H9P8 (Q9H9P8 whole entry, looked up): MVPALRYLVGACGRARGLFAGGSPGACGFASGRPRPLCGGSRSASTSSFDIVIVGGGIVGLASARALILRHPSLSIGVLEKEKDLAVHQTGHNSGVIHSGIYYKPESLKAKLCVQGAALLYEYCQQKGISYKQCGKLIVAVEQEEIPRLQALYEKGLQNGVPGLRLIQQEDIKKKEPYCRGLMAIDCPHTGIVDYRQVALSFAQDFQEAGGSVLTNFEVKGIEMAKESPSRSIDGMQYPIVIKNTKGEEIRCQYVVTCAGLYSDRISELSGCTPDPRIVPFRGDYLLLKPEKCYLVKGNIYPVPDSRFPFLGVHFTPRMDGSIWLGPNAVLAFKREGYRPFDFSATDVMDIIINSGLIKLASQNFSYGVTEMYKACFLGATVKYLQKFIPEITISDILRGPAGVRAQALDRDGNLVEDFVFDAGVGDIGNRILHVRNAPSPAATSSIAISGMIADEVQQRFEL
inactive: [1] 0.096 | filanesib -0.121 | zotarolimus 0.07 | idasanutlin -0.037 | alisertib -0.019 | [2] -0.034 | gefitinib -0.01 | [3] 0.041 | lapatinib -0.069 | pictilisib 0.115

LARP4 isoform 4 (UniProt Q71RC2)
inactive: [1] 0.005 | filanesib 0.111 | zotarolimus -0.007 | idasanutlin 0.071 | alisertib -0.045 | [2] -0.159 | gefitinib 0.01 | [3] -0.125 | lapatinib 0.054 | pictilisib -0.068

LRBA, A0A494BZW2
inactive: [1] 0.006 | filanesib -0.136 | zotarolimus -0.127 | idasanutlin -0.207 | alisertib 0.001 | [2] 0.453 | gefitinib -0.026 | [3] 0.046 | lapatinib -0.097 | pictilisib 0.095

MAP4K4 isoform 3 (UniProt O95819)
Chain of UniProt O95819 (O95819 whole entry, looked up): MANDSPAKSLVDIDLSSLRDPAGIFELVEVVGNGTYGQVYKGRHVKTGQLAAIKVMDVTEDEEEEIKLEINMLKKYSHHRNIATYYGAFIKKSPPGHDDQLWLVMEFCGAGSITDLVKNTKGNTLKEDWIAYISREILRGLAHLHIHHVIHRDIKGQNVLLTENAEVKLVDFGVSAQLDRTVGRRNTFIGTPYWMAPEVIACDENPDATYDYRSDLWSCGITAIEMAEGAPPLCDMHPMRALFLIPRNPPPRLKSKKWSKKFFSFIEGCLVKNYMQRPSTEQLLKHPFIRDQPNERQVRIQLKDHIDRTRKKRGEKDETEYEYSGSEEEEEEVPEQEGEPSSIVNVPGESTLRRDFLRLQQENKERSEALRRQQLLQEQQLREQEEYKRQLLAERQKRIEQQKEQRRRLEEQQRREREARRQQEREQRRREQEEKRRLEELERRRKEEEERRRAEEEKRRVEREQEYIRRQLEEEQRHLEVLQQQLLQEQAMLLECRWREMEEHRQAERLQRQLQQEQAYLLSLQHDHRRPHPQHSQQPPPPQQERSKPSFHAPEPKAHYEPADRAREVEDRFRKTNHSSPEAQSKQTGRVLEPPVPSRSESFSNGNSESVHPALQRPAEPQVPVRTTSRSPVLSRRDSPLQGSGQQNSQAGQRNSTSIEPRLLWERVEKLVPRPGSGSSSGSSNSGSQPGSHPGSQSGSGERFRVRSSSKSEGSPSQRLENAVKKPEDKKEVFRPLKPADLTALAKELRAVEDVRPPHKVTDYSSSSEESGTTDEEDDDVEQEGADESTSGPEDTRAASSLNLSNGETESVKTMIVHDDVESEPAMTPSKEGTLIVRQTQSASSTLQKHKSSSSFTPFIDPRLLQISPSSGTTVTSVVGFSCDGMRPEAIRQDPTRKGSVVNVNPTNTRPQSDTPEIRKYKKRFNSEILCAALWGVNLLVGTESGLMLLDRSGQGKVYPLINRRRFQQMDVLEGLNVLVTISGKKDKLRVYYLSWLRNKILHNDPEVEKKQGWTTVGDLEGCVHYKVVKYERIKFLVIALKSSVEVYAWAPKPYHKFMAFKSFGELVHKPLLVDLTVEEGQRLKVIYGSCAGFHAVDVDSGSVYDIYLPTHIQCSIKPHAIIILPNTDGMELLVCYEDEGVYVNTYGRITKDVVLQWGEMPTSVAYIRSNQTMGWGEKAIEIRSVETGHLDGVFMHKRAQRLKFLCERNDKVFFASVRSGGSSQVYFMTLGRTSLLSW
inactive: [1] -0.021 | filanesib 0.032 | zotarolimus 0.021 | idasanutlin 0.093 | [2] -0.05 | gefitinib 0.01 | [3] 0.02 | lapatinib -0.021 | pictilisib -0.153

KCNK5 (UniProt O95279)
inactive: [1] 0.059 | filanesib -0.117 | zotarolimus -0.044 | alisertib -0.408 | [2] -0.541 | [3] 0.193 | lapatinib -0.227 | pictilisib -0.007

MELK (UniProt Q14680)
Chain of UniProt Q14680 (Q14680 whole entry, looked up): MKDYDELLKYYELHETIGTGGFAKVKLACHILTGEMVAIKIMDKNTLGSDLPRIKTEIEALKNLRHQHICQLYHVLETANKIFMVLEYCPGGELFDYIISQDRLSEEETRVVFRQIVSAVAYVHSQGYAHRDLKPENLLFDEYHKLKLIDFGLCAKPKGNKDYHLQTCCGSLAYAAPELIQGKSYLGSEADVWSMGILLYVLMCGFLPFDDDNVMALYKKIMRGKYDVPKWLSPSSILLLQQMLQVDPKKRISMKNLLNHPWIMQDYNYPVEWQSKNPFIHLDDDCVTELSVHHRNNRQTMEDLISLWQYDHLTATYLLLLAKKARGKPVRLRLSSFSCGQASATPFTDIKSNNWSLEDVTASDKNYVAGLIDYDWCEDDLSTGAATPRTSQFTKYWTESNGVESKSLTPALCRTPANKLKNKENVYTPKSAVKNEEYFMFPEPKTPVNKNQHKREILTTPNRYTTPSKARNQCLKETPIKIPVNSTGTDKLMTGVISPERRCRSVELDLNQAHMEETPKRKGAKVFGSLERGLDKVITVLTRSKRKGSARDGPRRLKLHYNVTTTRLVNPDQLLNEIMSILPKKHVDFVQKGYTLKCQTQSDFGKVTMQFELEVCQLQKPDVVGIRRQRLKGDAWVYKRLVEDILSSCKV
active: [2] -3.59
inactive: [1] 0.072 | filanesib -0.116 | zotarolimus -0.019 | idasanutlin 0.061 | gefitinib 0.253 | lapatinib -0.006 | pictilisib -0.079

MAP3K20 (UniProt Q9NYL2)
Chain of UniProt Q9NYL2 (Q9NYL2 whole entry, looked up): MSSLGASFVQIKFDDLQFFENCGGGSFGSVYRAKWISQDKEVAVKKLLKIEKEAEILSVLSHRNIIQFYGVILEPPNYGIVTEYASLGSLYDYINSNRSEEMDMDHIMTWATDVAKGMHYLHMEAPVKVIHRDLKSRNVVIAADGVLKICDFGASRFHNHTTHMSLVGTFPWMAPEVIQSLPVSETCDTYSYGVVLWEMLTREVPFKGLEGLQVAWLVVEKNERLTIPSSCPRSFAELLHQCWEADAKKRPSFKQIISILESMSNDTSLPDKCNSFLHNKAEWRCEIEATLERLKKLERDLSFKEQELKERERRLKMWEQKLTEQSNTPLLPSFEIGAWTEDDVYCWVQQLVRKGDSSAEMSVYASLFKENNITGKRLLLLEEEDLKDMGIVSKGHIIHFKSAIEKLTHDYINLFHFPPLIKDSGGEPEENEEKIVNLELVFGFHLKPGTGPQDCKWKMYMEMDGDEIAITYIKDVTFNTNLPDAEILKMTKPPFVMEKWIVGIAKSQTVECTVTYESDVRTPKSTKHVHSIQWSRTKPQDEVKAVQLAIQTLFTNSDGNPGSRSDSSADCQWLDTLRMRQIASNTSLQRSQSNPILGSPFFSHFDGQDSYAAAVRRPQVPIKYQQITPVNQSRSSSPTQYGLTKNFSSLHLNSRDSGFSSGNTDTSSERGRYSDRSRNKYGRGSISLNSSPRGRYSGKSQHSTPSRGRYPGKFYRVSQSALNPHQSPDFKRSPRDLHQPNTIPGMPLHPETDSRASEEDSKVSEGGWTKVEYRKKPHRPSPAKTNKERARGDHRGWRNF
inactive: [1] 0.04 | filanesib 0.075 | zotarolimus 0.033 | idasanutlin 0.064 | [2] 0.048 | gefitinib -0.042 | [3] -0.059 | lapatinib 0 | pictilisib -0.02

MAP3K20 isoform 2 (UniProt Q9NYL2)
inactive: [1] 0.044 | filanesib 0.068 | idasanutlin 0.407 | [2] 0.036 | gefitinib -0.003 | [3] -0.242 | lapatinib -0.121

ILF3 (UniProt Q12906)
inactive: [1] 0.033 | filanesib 0.156 | alisertib -0.203 | gefitinib -0.13 | [3] 0.045

MED12 isoform 2 (UniProt Q93074)
inactive: [1] 0.093 | filanesib 0.256 | idasanutlin 0.103 | alisertib 0.214 | [2] -0.09 | gefitinib 0.024 | [3] 0.007 | lapatinib 0.028 | pictilisib -0.113

MAP2K5 (UniProt Q13163)
inactive: [1] 0.206 | zotarolimus 0.003 | idasanutlin -0.117

MED22 (UniProt Q15528)
inactive: [1] -0.03 | filanesib -0.008 | zotarolimus 0.047 | idasanutlin -0.023 | alisertib 0.019 | gefitinib 0.017 | [3] -0.171

LYN isoform 2 (UniProt P07948)
inactive: [1] -0.2 | filanesib -0.212 | zotarolimus -0.054 | idasanutlin -0.027 | [2] 0.074 | gefitinib 0.069 | lapatinib -0.046

MED1 (UniProt Q15648)
inactive: [1] -0.051 | filanesib 0.116 | zotarolimus 0.042 | idasanutlin 0.056 | alisertib -0.056 | [2] -0.063 | gefitinib -0.039 | [3] 0.016 | lapatinib 0.114 | pictilisib 0.077

LUM (UniProt P51884)
Chain of UniProt P51884 (P51884 whole entry, looked up): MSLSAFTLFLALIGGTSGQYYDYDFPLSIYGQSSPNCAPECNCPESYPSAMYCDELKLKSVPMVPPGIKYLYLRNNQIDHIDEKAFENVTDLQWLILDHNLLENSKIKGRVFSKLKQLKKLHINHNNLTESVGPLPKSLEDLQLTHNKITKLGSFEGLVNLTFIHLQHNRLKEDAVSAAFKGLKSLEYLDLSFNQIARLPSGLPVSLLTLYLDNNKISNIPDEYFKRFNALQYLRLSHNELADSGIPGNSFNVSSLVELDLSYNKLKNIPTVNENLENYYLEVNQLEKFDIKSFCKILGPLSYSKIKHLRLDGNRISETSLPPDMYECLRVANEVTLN
inactive: [1] -0.151 | filanesib 0.169 | zotarolimus 0 | idasanutlin -0.023 | [2] -0.216 | gefitinib 0.087 | lapatinib 0.067

MCM10 (UniProt Q7L590)
inactive: [1] 0.303 | filanesib -0.192 | alisertib -0.097 | [2] -0.103 | gefitinib -0.014 | [3] 0.1 | lapatinib 0.204 | pictilisib -0.118

MBLAC1 (UniProt A4D2B0)
inactive: [1] 0.11 | zotarolimus 0.008 | idasanutlin 0.056 | alisertib -0.161 | [2] -0.064 | [3] 0.086 | lapatinib 0.01 | pictilisib 0.043

LMBR1 isoform 3 (UniProt Q8WVP7)
Chain of UniProt Q8WVP7 (Q8WVP7 whole entry, looked up): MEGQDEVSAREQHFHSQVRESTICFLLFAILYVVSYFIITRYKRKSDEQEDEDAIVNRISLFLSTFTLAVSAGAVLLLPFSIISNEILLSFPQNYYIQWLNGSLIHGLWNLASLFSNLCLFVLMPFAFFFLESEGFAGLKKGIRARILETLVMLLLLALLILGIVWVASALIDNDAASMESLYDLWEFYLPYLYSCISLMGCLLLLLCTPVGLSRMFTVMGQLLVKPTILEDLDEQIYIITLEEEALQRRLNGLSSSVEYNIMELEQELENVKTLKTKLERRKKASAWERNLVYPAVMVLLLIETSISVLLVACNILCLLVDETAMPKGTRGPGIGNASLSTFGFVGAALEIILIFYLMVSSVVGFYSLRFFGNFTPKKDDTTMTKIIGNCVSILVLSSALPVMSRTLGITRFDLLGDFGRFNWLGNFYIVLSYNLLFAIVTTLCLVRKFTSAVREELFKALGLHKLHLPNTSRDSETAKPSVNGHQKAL
inactive: [1] -0.165 | filanesib -0.267 | zotarolimus -0.033 | idasanutlin 0.156 | alisertib 0.016 | [2] -0.218 | [3] 0.029 | lapatinib -0.043 | pictilisib 0.043

MFSD8 (UniProt Q8NHS3)
inactive: [1] -0.236 | zotarolimus -0.062 | idasanutlin -0.019 | alisertib 0.059 | [2] -0.07 | [3] 0.054 | lapatinib 0.025 | pictilisib 0.079

MED7 (UniProt O43513)
Chain of UniProt O43513 (O43513 whole entry, looked up): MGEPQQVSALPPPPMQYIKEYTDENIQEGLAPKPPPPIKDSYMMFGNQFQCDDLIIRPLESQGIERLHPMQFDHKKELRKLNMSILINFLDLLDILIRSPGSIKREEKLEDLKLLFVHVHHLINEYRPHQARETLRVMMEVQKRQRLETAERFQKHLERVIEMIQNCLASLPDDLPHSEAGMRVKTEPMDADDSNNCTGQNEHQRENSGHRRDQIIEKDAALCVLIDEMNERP
inactive: [1] -0.021 | filanesib -0.01 | zotarolimus 0.07 | idasanutlin -0.159 | [2] -0.049 | gefitinib -0.022 | lapatinib -0.116

MASTL (UniProt Q96GX5)
inactive: [1] 0.147 | filanesib -0.09 | zotarolimus 0.088 | idasanutlin 0.072 | alisertib -0.09 | gefitinib -0.107 | [3] -0.155

KIF3B (UniProt O15066)
inactive: [1] -0.071 | filanesib 0.04 | zotarolimus 0.027 | idasanutlin -0.252 | alisertib -0.071 | [2] 0.164 | [3] 0.04 | lapatinib 0.035 | pictilisib -0.161

LRFN1 (UniProt Q9P244)
inactive: [1] -0.054 | filanesib 0.151 | zotarolimus 0.031 | [2] 0.025 | lapatinib -0.048

LAMP2 isoform 2 (UniProt P13473)
inactive: [1] -0.049 | zotarolimus 0.022 | idasanutlin 0.017 | alisertib -0.105 | [2] -0.027 | gefitinib -0.039 | [3] 0.09 | lapatinib -0.104 | pictilisib 0.075

INTS5 (UniProt Q6P9B9)
inactive: [1] -0.02 | filanesib -0.055 | idasanutlin 0.045 | alisertib -0.019 | [2] -0.111 | gefitinib -0.017 | [3] -0.004 | lapatinib 0.13

ITIH4 (UniProt Q14624)
inactive: [1] 0.252 | filanesib -0.174 | idasanutlin 0.184 | alisertib -0.047 | [2] -0.146 | gefitinib -0.093 | [3] 0.277 | lapatinib -0.034 | pictilisib -0.241
active: zotarolimus -0.896

MAP4K2 (UniProt Q12851)
Chain of UniProt Q12851 (Q12851 whole entry, looked up): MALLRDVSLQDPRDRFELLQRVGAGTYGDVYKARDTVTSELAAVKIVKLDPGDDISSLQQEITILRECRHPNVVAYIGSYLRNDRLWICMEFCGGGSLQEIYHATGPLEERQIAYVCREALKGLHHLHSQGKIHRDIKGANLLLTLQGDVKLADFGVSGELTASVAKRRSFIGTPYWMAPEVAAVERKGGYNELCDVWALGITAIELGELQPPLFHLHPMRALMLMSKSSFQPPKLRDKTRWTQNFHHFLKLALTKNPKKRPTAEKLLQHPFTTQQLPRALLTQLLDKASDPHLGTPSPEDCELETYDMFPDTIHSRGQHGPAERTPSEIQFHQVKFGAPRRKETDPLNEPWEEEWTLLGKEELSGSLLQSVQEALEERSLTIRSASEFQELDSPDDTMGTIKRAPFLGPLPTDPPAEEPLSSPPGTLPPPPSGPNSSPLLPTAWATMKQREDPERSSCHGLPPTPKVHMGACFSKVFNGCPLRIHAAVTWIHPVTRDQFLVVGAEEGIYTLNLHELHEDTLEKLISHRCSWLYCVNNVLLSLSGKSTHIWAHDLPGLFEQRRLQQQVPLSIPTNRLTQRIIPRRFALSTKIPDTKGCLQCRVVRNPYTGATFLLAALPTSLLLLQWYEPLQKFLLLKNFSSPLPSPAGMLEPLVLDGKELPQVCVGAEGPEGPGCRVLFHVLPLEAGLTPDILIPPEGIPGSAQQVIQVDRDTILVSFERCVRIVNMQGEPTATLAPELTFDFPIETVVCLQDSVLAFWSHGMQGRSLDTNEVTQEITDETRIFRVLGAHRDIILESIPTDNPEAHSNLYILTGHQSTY
inactive: [1] 0.02 | filanesib -0.143 | zotarolimus -0.083 | [2] 0.426 | gefitinib 0.034 | lapatinib -0.011

MARK2 (UniProt E9PC69)
active: [2] -0.765
inactive: [1] -0.028 | filanesib 0.128 | zotarolimus 0.122 | idasanutlin 0.106 | gefitinib -0.025 | lapatinib 0.085

LUC7L3 (UniProt O95232)
inactive: [1] 0.106 | filanesib 0.083 | zotarolimus 0.003 | idasanutlin 0.031 | alisertib -0.009 | [2] 0.021 | gefitinib -0.04 | [3] 0.011 | lapatinib 0.045 | pictilisib 0.011

ITGA2B (UniProt P08514)
inactive: [1] 0.004 | filanesib 0.086 | zotarolimus -0.065 | idasanutlin 0.138 | [2] 0.074 | gefitinib -0.086 | lapatinib 0.033
active: pictilisib -0.589

LMBRD2 (UniProt Q68DH5)
inactive: [1] -0.031 | filanesib -0.095 | zotarolimus 0.108 | idasanutlin -0.012 | alisertib -0.035 | [2] 0.025 | gefitinib 0.082 | [3] -0.021 | lapatinib 0.026 | pictilisib 0.057
